Source: PubChem BioAssay
Tau filament bind: binds recombinant human tau filaments; P10636; Potency, µM (highest dose often 57.1 µM); hit rate 2% among 71,000; recombinant tau filaments, thioflavin S fluorescence, 15 h; filaments grown with octadecylsulfate alongside compound; AID 596;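 note: actives lower thioflavin S fluorescence by blocking filaments or displacing dye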
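His-tagged recombinant human tau (exons 2, 3 and 10 included), 1 uM, was induced to fibrillize by 30 uM sodium octadecylsulfate with compound present. After 15 h at 37 C, thioflavine S fluorescence (ex 450, em 510 nm) was read.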
CRE-bla Fsk: CRE-bla signaling modulation under forskolin stimulation; CHO CRE-bla reporter (cAMP response element driving beta-lactamase), forskolin EC10, beta-lactamase ratio; Potency, µM (titrated, usually from 38.2 µM), actives largely listed as activators; hit rate 2.5% among 71,000; active = well fitted activation curve with a large enough effect in the signal ratio, with a control signal flat, not every such curve was filed as active; inconclusive = small, poorly fitted or top-dose-only effect, or effect the other way, or a change in a side signal; the % refers to the signal ratio
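CHO CRE-bla cells, overnight plating in Opti-MEM with 0.5% dialyzed FBS; cpd titration + EC10 NKH 477, 3 h 37 °C; CCF4 2 h RT; ex 405/em 460 vs 530 ratio → %Activity, AC50.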
IkB signaling: IkB pathway inhibition in ABC-DLBCL cells; ABC-DLBCL IkBa-CBG/CBR dual luciferase ratio, 4 h; response scale: scaled: untreated 0%, proteasome inhibitor 100%; Potency, µM (series often up to 57.1 µM); hit rate 0.04% among 110,000; active = well fitted curve in the direction sought with a large enough effect in the signal ratio, not every such curve was filed as active; inconclusive = small, poorly fitted or top-dose-only effect, or a change in a side signal; the % refers to the signal ratio;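 note: the direction sought is a rising ratio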
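Luminescence ratio of IκBα-fused green versus native red beetle luciferase in OCI-Ly3 cells, 4 h post-doxycycline with compound; red signal alone, scaled from basal (0%) to zero light (-100%), flagged nonspecific or cytotoxic effects.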
Hsp90 Hop PPI: changes Hsp90-Hop TPR2A binding signal, up or down; AlphaScreen TPR2A-His6 binding biotin-Hsp90 C-terminal peptide; Potency, µM (series often up to 57 µM); hit rate 0.44% among 71,000; active = well fitted curve in either direction with a large enough effect; inconclusive = small, poorly fitted or top-dose-only effect, or another doubt
ALOX15 inhib: inhibitors of human 15-lipoxygenase (ALOX15); P16050; purified 15hLO-1, xylenol orange hydroperoxide absorbance; Potency, µM (series often up to 57.1 µM), usual class: inhibitors; hit rate 1.4% among 74,000; AID 887; note: nearly all actives have a fitted effect of over 55% in size
Target sequence (P16050 whole entry, looked up): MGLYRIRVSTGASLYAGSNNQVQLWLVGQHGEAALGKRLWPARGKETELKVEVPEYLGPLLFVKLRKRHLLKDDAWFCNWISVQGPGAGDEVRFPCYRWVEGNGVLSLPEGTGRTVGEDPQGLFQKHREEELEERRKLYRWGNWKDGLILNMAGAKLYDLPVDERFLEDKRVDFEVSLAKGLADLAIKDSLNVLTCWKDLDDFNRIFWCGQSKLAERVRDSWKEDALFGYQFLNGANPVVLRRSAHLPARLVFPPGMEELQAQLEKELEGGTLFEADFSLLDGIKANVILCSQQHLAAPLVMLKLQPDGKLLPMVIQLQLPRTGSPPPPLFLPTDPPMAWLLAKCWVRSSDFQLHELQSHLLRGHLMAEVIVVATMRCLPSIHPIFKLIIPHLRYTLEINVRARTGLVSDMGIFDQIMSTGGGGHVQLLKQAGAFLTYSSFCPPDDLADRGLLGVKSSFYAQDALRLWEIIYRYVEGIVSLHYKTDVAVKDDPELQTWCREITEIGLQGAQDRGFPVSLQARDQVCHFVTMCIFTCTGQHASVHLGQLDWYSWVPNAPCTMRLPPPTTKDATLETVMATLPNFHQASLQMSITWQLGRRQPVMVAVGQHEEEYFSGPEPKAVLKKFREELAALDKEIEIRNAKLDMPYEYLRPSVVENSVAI
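Quantitative HTS in 25 mM Hepes pH 7.5 containing 0.01% Triton X-100: human 15hLO-1 at 40 nM, arachidonic acid at 50 uM, 6 min turnover. Product quantified via ferrous oxidation/xylenol orange, 573:405 nm absorbance ratio.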
Hits are given with their value; . = inactive; ? = inconclusive; / = no result given; ! = not active in a repeat; [ ] = dose if it differs, or a comment. Shown are actives, neighbours in structure and some others; about 3.6% of the full set was active somewhere. Unless noted, calls come from the whole dose curve; as a rule, active = well fitted curve in the direction sought with a large enough effect; inconclusive = small, poorly fitted or top-dose-only effect, or another doubt; inactive = no such curve, though single readings can be large; an effect the other way counts as inactive or inconclusive.

SMILES	Tau filament bind	CRE-bla Fsk	IkB signaling	Hsp90 Hop PPI	ALOX15 inhib
CCOC(=O)Cn1c(=O)n(-c2cccc(Cl)c2)c2nc(-c3ccccc3Cl)nc(C(N)=O)c21	/	/	.	/	/
CC(=NCCCn1ccnc1)C1=C(O)c2ccccc2C1=O	.	.	.	13µM	.
CS(=O)(=O)N1CCC2(CC1)CN(C(=O)Nc1ccccc1)C2	.	.	.[11.4 µM]	.	0.5µM
NCCNCCNCCN	.	.	.	6.3µM	.
O=C(O)c1cc(-c2ccc(C(F)(F)F)cc2)nc2n[nH]c(-c3ccccc3)c12	/	/	.	/	/
C=CCc1cccc(C2Nc3ccccc3C(=O)N2O)c1O (stereo unspecified)	.	.	.	.	?
Cc1cc(-n2c(=O)c(C#N)cc3c(=O)n4cccc(C)c4nc32)no1	.	3.2µM	.	.	.
CCOc1ccc(OCC(=O)c2c(O)c3ccccc3oc2=O)cc1	.	.	?	?	15.8µM
Cc1ccc(OCCn2c(C)c(/C=N/n3cnnc3)c3ccccc32)cc1	.	1.6µM	.	.	.
CN(C)CC(=O)c1ccc(-c2ccccc2)cc1	25µM	.	.	.	.
Cc1cc(C)c(NC(=O)Cn2c(=O)n(CCC(C)C)c(=O)c3cccnc32)c(C)c1	/	/	.	/	/
CCCCN(C)CCCNC(=O)Cn1ncc2c3ccccc3n(Cc3cccc(Cl)c3)c2c1=O	/	/	.	/	/
CC[C@@H]1OC(=O)[C@H](C)[C@H](O[C@@H]2C[C@](C)(OC)[C@H](O)[C@H](C)O2)[C@H](C)[C@H](O[C@@H]2O[C@@H](C)C[C@@H](N(C)C)[C@@H]2O)[C@](C)(O)C[C@H](C)[C@@H]2N[C@H](COCCOC)O[C@H]([C@@H]2C)[C@]1(C)O	.	.	.	.	.
COc1ccc2c(c1)cc1c(=O)n(CC(=O)NCc3ccco3)nc(C)n12	/	/	.	/	/
CN1/C(=C\C(=O)CN2C(=O)NC3(CCCCCC3)C2=O)C(C)(C)c2ccccc21	.	.	?	.	.
CCC(C)NC(=O)c1c(C)oc2ncn(CC(C)C)c(=O)c12 (stereo unspecified)	/	/	.	/	/
O=C1SC(SCc2ccccc2)=N/C1=C\c1ccco1	?	.	.	.	?
COc1ccccc1-c1noc(-c2ccco2)n1	.	.	.	.	.
COc1ccccc1-c1cc(C2CC2)nc(N)c1C#N	.	10µM	.	.	.
CCOC(=O)c1ccc(NC(=O)c2ccc3c(c2)NC(=O)c2ccccc2S3)cc1	/	/	.	/	/
Cc1c(/C=N/n2cnnc2)c2ccccc2n1CCOc1ccc(Cl)cc1	.	?	?	.	.
COc1cc(C2=NOC(C(=O)NCc3ccc(F)cc3)C2)cc(OC)c1OC (stereo unspecified)	.	?	?	.	.
COc1cc(CNc2ccc3[nH]c(=O)[nH]c3c2)ccc1OCC(=O)NC(C)(C)C	13µM	.	.	.	25µM
COc1cc(-c2nc3oc4ccccc4c(=O)c3c(=O)n2Cc2ccco2)cc(OC)c1OC	.	2.5µM	?	.	.
CCNc1ncc2nc(-c3cccs3)c(=O)n(C[C@H]3CCCO3)c2n1	.	?	.[11.4 µM]	.	.
SMILES	Tau filament bind	CRE-bla Fsk	IkB signaling	Hsp90 Hop PPI	ALOX15 inhib
CCSc1nncn1/N=C/c1ccc(OC)c(OC)c1	.	10µM	.	.	.
CN(C)S(=O)(=O)c1cccc(-c2nnc(SCc3cc(Cl)cc4c3OCOC4)n2N)c1	.	?	.	.	13µM
CN1/C(=C\P(=O)(N(C)C)N(C)C)C(C)(C)c2ccccc21	10µM	?	.	.	.
Cc1ccc(C)c(CN2C(=O)C(O)(c3c[nH]c4ccccc34)c3ccccc32)c1 (stereo unspecified)	/	/	.	/	/
CCOc1cccc(=O)c2c(C)n(Cc3ccco3)c(C)c12	3.98µM	.	.	.	.
Cc1cc(=S)[nH]c2ccccc12	.	?	.	.	?
Cc1csc(NC(=O)CSc2nnc(Cc3cccn3C)n2CCc2ccccc2)n1	.	.	?	.	13µM
CCOC(=O)c1c(C)oc2ccc(NS(=O)(=O)c3ccc4c5c(cccc35)C(=O)N4)cc12	7.9µM	?	?	.	?
Clc1ccc(OCc2nc(-c3ccccn3)n[nH]2)cc1	.	?	?	16µM	.
CSc1nc(-c2ccco2)nn1S(=O)(=O)c1ccc(C)cc1	.	.	.	.	25µM
CCn1c(SCC(=O)c2ccc(O)c(O)c2)nnc1-c1ccccc1OC	.	.	.	.	16µM
COc1cccc(C(=O)N2CCN(C(=O)c3cccc(F)c3)CC2)c1	.	.	.	.	.
COc1cc(NC(=O)C2CCCO2)c(OC)cc1NC(=O)c1ccccc1 (stereo unspecified)	25µM	?	.	.	.
COc1ccc(-c2nc3cnc(Nc4ccccc4)nc3n(C[C@H]3CCCO3)c2=O)cc1	.	?	.[11.4 µM]	.	.
Cc1cc(NC(=O)CSc2nnc(Cc3cccn3C)n2CCc2ccccc2)no1	.	.	.	.	?
Cc1cc(C)n2nc(CNS(=O)(=O)c3cccc(Cl)c3)nc2n1	/	/	.	/	/
Cc1c(C)c2cc(Cl)c(O)c(CN(C)C)c2oc1=O	.	10µM	.	.	.
COc1ccc(Oc2ncc3nc(-c4cccs4)c(=O)n(Cc4cccs4)c3n2)cc1	?	3.2µM	.[11.4 µM]	.	.
COc1cc(NC(=O)c2ccccc2)c(OC)cc1NC(=O)CN1CCOCC1	.	?	.	.	?
COc1ccc(N(CC(=O)NCc2ccccc2Cl)S(=O)(=O)c2c(C)nn(C)c2C)cc1	/	/	.	/	/
Cc1ccc2[nH]c(=S)cc(C)c2c1	.	?	.	.	3.16µM
COC(=O)c1c(C(=O)OC)c(C)n(Cc2ccco2)c1C	.	?	.	.	.
CCOc1ccc(C2c3c(oc4ccccc4c3=O)C(=O)N2CCCN2CCOCC2)cc1 (stereo unspecified)	.	.	.	.	.
CCc1c(C)c2ccc(O)c(CN3CCN(c4ccccc4)CC3)c2oc1=O	/	/	.	/	/
Cc1cn(C2CC(N=[N+]=[N-])C(CO)O2)c(=O)[nH]c1=O (stereo unspecified)	/	/	/	/	.
SMILES	Tau filament bind	CRE-bla Fsk	IkB signaling	Hsp90 Hop PPI	ALOX15 inhib
CCn1cnc2scc(-c3ccccc3)c2c1=O	.	.	.	.	.
O=c1cc(-c2ccccc2)oc2cc(O)cc(O)c12	.	?	?	.	.
CCc1ccc(C2CC(c3ccccc3)Nc3nc(N)nn32)cc1 (stereo unspecified)	.	.	.	.	.
O=c1cnnc(SCCc2ccccc2)[nH]1	7.94µM	.	.	.	3.98µM
CCOC(=O)c1c(OCC)[nH]c2c1cc(O)c1ccccc12	.	.	?	.	7.9µM
O=c1[nH]c2ccccc2c2ccccc12	.	?	.	.	.
O=c1[nH]c2ccccc2c2nc3ccccn3c12	.	10µM	.	.	.
COCC(=O)Nc1sc2c(c1C(=O)OC)CCC(C)C2 (stereo unspecified)	.	.	.	.	25µM
